NTR1 agonist: agonists of human NTR1, primary screen, imaging, U2OS cells, beta-arrestin-GFP, high content | Neurotensin receptor type 1 (Homo sapiens), P30989 | NTR1-U2OS beta-arrestin-GFP spot imaging, agonist mode | activation, % at 20 µM | 330,000 tested, 0.17% active | AID 493036, 2011;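 active = activation at or above 40% of the spot to cytoplasm intensity ratio, with at least 20 cells analyzed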
Target sequence (P30989 whole entry, looked up): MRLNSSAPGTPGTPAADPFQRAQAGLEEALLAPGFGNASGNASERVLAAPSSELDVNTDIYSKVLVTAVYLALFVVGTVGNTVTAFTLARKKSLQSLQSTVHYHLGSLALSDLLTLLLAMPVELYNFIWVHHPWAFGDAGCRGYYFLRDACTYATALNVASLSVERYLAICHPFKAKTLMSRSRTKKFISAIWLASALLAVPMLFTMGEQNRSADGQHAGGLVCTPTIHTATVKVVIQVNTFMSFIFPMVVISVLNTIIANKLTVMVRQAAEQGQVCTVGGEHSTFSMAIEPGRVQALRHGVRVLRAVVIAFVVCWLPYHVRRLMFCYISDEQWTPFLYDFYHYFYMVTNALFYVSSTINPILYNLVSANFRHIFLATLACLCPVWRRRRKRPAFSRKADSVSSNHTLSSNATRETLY
UBC9 SUMO inh: inhibitors of in vitro SUMOylation cascade, primary screen, biochemical, HTRF, uHTS | HTRF SUMOylation assay, SAE1/SAE2 + UBC9 | SUMO-conjugating enzyme UBC9 (Homo sapiens), P63279 | inhibition, % at 35 µM | AID 2006, 2009 | 290,000 tested, 0.36% active; in the data active = inhibition above about 50%, passing the limit was not always enough
Cardio protect: cardioprotection against H2O2-induced cell death, primary screen, uHTS, H9c2 cells, ATPLite luminescence; H9c2 cardiomyocytes, H2O2 injury protection, 2 h; protection from H2O2 cell death, % at 20 µM; 360,000 tested, 0.63% active; AID 588492, 2011;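 active = compounds giving at least 50% protection of heart cells from peroxide-induced death in the single-dose screen, raw or plate-pattern-corrected value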
ALR H2O2 inh: inhibitors of human ALR sulfhydryl oxidase, primary screen, biochemical, H2O2 detection, HRP-luminol luminescence, single point | FAD-linked sulfhydryl oxidase ALR (Homo sapiens), P55789 | purified ALR, DTT oxidation | inhibition, % (no concentration beside the values) | 290,000 tested, 3.8% active | AID 485317, 2010;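 active = mean replicate inhibition above about 79%, with every replicate also reaching it, limit read from the data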
Each line names hits and unclear results; the compound was inactive in the other large screens. In the library only some 3.9% were active in any assay of this set; here they are far more common.

COc1ccccc1-c1cn[nH]c1-c1ccc(OCC(=O)NN)cc1O	ALR H2O2 inh 95.1
CN(CC(=O)Nc1ccc(Cl)c(C(F)(F)F)c1)C(=O)CCc1nc2ccccc2c(=O)[nH]1	none (no result: UBC9 SUMO inh)
O=S(=O)(Cc1ccccc1)C(c1ccccc1)S(=O)(=O)Cc1ccccc1	none (no result: NTR1 agonist, UBC9 SUMO inh, ALR H2O2 inh)
[O-][n+]1c2ccccc2c2n1CCN1CCOC21c1ccc(Cl)cc1 (stereo not given)	none (no result: UBC9 SUMO inh)
COc1cc(/C=C/C(=O)O)cc(S(=O)(=O)Nc2ccc3c(c2)OCO3)c1OC	none
C=CC[C@@H](CC(=O)NCCO)C(=O)N[C@H](COC(=O)[C@@H](CC=C)Cc1ccc(F)cc1)Cc1c[nH]c2ccccc12	none (no result: UBC9 SUMO inh)
Cc1ccc(N2C(=O)c3sc4nnc(C)c(=O)n4c3C2=O)cc1	ALR H2O2 inh 98
CCCN(CC(=O)Nc1ccc(F)c(F)c1F)C(=O)CCc1nc2ccccc2c(=O)[nH]1	Cardio protect 67.5 (no result: UBC9 SUMO inh)
FC(F)(F)c1ccc(-c2nc(=S)[nH][nH]2)cc1	ALR H2O2 inh 99
CC(=O)Nc1ccc(NC(=O)C2Cc3c(-c4cccc(F)c4)ccnc3O2)cc1 (stereo not given)	none (no result: NTR1 agonist, UBC9 SUMO inh, ALR H2O2 inh)
O=C(c1ccc(CNS(=O)(=O)c2cccc(C(F)(F)F)c2)cc1)N1CCOCC1	none
COc1ccccc1/C=C/C=N/NC(=O)c1cc(-c2ccco2)[nH]n1	ALR H2O2 inh 98
CC1CN(C(=O)CCC(=O)N2CCOCC2)c2ccccc2O1 (stereo not given)	none
CCCn1c2ccc(C)cc2c2nnc(SCCN3CCOCC3)nc21	none
Cc1cc(C)nc(SCC(=O)NC2CCCC2)n1	none
CCC(=O)/C=C1/Sc2ccc(OC)cc2N1CC	ALR H2O2 inh 77
Cc1ccsc1/C=C1\SC(N)=NC1=O	none
CCOc1cc(NC(=S)NC)c(OCC)cc1NC(=O)c1ccco1	none
O=C(COc1ccccc1Cl)NCCNC(=O)c1ccccn1	none
CCN(CC)c1ccc(NC(=S)NC(=O)C2CCC2)cc1	ALR H2O2 inh 98.6
O=C(CSC1=NS(=O)(=O)c2cc(Cl)ccc2N1)Nc1cccc(F)c1	ALR H2O2 inh 98.1 (no result: UBC9 SUMO inh)
COc1cc(NC(=O)c2ccco2)c(C(=O)OCC(=O)c2c[nH]c3ccccc23)cc1OC	Cardio protect 66
CN(Cc1ccccn1)C(=O)c1cc(COc2ccc(F)cc2Cl)on1	none (no result: NTR1 agonist, UBC9 SUMO inh, ALR H2O2 inh)
Cn1nc(C(=O)NNC(=O)CCOc2ccc(C(C)(C)C)cc2)c2ccccc2c1=O	none (no result: UBC9 SUMO inh, ALR H2O2 inh)
CC1Sc2ccc(C(=O)Nc3cc(S(C)(=O)=O)ccc3Cl)cc2NC1=O (stereo not given)	none (no result: UBC9 SUMO inh)
CCNC(=O)CCSc1nc2cc(Cl)ccc2o1	ALR H2O2 inh 90.3
CCN(CC)c1ccc([C@H]2[C@@H]3CCCC[C@]3(O)CCN2CC(=O)NCc2ccco2)cc1	ALR H2O2 inh 99
CN(CC(=O)Nc1ccc(F)cc1)C(=O)CCc1nc2ccccc2c(=O)[nH]1	Cardio protect 60.1 (no result: UBC9 SUMO inh)
CC1CCCN(C(=O)c2ccc3c(c2NCCO)C(=O)c2ccccc2C3=O)C1 (stereo not given)	none
COc1cc(/C=C/C(=O)OC2CC3CCC2(C)C3(C)C)ccc1O (stereo not given)	ALR H2O2 inh inconclusive
CCC(=O)Nc1ccc(-c2csc(NNC(C)=O)n2)cc1	ALR H2O2 inh 98.7
Oc1ccc(-c2nc3cnccn3c2Nc2ccc3c(c2)OCCO3)cc1	ALR H2O2 inh 99
CCOC(=O)c1sc(N)c(C#N)c1CSc1nc2ccc(OCC)cc2[nH]1	none
COc1cccc(NC(=S)Nc2ccc(O)cc2)c1	ALR H2O2 inh 99.1
Cc1ccc2c(c1)CCCN2S(=O)(=O)c1cccc(C(=O)Nc2ccccc2C(=O)O)c1	ALR H2O2 inh 98
CCCn1c2ccc(/C(C)=N\O)cc2c2cc(/C(C)=N/O)ccc21	ALR H2O2 inh 98.2
COc1ccc(NC(=O)c2cc3c(s2)CCC3)cc1S(=O)(=O)N1CCOCC1	ALR H2O2 inh 98.6
COc1ccc(/C=N/NC(=O)c2cc(C)oc2C)cc1OC	none
Cc1ccc(N2CC(C(=O)NC3CCSC3=O)CC2=O)cc1 (stereo not given)	none
Cc1nc([N+](=O)[O-])c(Br)n1CC(=O)c1ccc(Cl)cc1	ALR H2O2 inh 97
CSc1nc2c(cc1C#N)C(=O)CC(C)(C)C2	none
COc1ccc(C)cc1C(=O)C1CC(C(=O)O)C(C)(C)C1C (stereo not given)	none
COc1ccccc1NC(=O)c1ccccc1Nc1ccccc1	none
CCOC(=O)c1ccc(N2C(=O)CC(Nc3ccc(O)cc3)C2=O)cc1 (stereo not given)	ALR H2O2 inh 97

Source: PubChem BioAssay (several laboratories)
